# PAFAH1B2 inh = PAFAH1B2 (human) inhibition. P68402. recombinant PAFAH1B2, FP-rhodamine activity probe, fluorescence polarization. inhibition, % at 3.39 µM. 1.2% of 340,000 active. AID 492953;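 active means inhibition above the mean of all tested compounds plus 3 SD, cut at about 24% in these data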;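 further: 0% = enzyme with DMSO and 100% = wells lacking PAFAH1B2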
# Target sequence (P68402 whole entry, looked up): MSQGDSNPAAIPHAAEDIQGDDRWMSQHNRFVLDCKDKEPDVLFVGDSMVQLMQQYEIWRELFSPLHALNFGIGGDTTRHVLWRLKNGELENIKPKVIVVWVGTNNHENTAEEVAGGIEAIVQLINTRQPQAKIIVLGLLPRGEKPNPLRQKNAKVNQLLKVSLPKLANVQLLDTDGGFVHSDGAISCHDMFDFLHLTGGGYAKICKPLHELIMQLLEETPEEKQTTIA
# TCR-CD3 inh = blocks the human TCR-CD3 interaction | TAMRA-labeled TCR probe fluorescence, biochemical | inhibition, % at 9.4 µM | 0.37% of 360,000 active | AID 651800; in the data active means inhibition above about 19%;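 further: recombinant mutant TCR 2C K166C tagged with TAMRA read by polarization; 0% = receptor in buffer alone and 100% = receptor with positive control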
# pPAFAH inh = pPAFAH (human) enzyme inhibition; Q13093; 1.5% of 330,000 active; recombinant pPAFAH, FP-rhodamine probe fluorescence polarization; inhibition, % at 3.39 µM;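 active means inhibition above the mean inhibition across the screen plus 3 SD, cut at about 25% in these data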;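 further: inhibitors block binding of the rhodamine activity-based probe so polarization drops; 0% = enzyme with DMSO and 100% = wells lacking pPAFAH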
# PAFAH2 FP inh = inhibitors of human PAFAH2; recombinant PAFAH2, FP-rhodamine activity probe, fluorescence polarization; inhibition, % at 3.39 µM; 0.99% of 340,000 active;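 active means inhibition above the mean over all tested compounds plus 3 SD, cut at about 30% in these data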;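 further: inhibitors block probe labeling of enzyme so polarization drops; 0% = enzyme with DMSO and 100% = wells lacking PAFAH2 protein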
# PAFAH1B3 inh = inhibitors of human PAFAH1B3; inhibition, % at 3.39 µM; 0.28% of 340,000 active; recombinant PAFAH1B3, FP-rhodamine probe, fluorescence polarization;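 active means inhibition above the screen-wide average of all tested compounds plus 3 SD, cut at about 25% in these data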;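 further: 0% = enzyme with DMSO only and 100% = wells lacking PAFAH1B3 protein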
# Target sequence (Q15102 whole entry, looked up): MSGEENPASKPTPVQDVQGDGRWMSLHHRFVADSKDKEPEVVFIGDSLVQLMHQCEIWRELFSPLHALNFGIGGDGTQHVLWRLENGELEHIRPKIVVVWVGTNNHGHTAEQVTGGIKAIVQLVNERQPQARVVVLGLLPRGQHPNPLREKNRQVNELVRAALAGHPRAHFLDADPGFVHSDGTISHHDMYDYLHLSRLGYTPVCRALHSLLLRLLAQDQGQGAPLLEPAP
# Numbers without * were called inactive; . = no result given. Hits are enriched below; roughly 2.7% of the tested compounds scored in any of these assays.
SMILES,PAFAH1B2 inh,TCR-CD3 inh,pPAFAH inh,PAFAH2 FP inh,PAFAH1B3 inh
Cc1ccc(S(=O)(=O)CCC(=O)OCC(=O)Nc2cccc(S(=O)(=O)N3CCCCC3)c2)cc1,.,2,.,.,.
COc1ccc(S(=O)(=O)N2CCN(C(=S)NCCc3ccccc3)CC2)cc1,27*,7,-4,1,3
N/C(=C\C(=O)c1cc(Cl)ccc1O)C(Cl)(Cl)Cl,0,13,4,15,79*
O=C(N/N=C/c1ccncc1)c1cccs1,4,.,3,0,2
O=c1cc2oc3cc(O)c(O)cc3c(-c3ccccc3O)c-2cc1O,27*,.,.,42*,-62
Cc1ccc(C(=O)OCC(=O)N2CCCc3ccccc32)cc1C,3,2,.,19,-1
O=C(C[C@@H]1C/C=C/CC[C@H](Cc2ccc(F)cc2)C(=O)OCCNC1=O)N[C@H](CO)Cc1ccccc1,12,7,4,2,7
Cc1ccc(OCC(=O)NCCC2=CCCCC2)cc1,8,0,2,4,5
COc1ccc(NS(=O)(=O)c2cccc(NC(=O)c3ccccn3)c2)cc1,-1,-1,26*,0,-2
Cc1cc(C)c(NC(=O)COC(=O)c2ccc([N+](=O)[O-])s2)c(C)c1,6,1,1,20,13
O=c1[nH]cnc2c1c(-c1ccccc1)cn2-c1ccccc1,-1,-7,20,5,9
S=c1[nH]nc(Cc2ccc(Br)cc2)n1/N=C/c1ccc(Cl)cc1,34*,0,7,-2,13
O=C(Nc1ccc(Cl)cc1)[C@@H]1[C@@H]2C(=O)N(c3ccc4ccccc4c3)C(=O)[C@@H]2[C@H]2C=CC=NN21,4,-1,29*,33*,4
Cc1cc(C)c(OCC(=O)OCC(=O)NC2CCCCCCC2)c(C)c1,-4,8,18,-4,-3
Nc1ncc(Br)cc1S(=O)(=O)NCCC(=O)NCCc1ccc(Cl)cc1,26*,1,5,2,2
Cc1cccc(C(=O)O/N=C/c2ccc(Br)cc2)c1,37*,5,18,73*,0
S=C(NCC1CCCO1)NC12CC3CC(CC(C3)C1)C2 (stereo not given),17,4,5,24,9
CN(c1ccccc1)S(=O)(=O)c1cccc(NC(=O)CSc2ncn[nH]2)c1,25*,-4,2,4,-1
CCCCN(C)c1c(C)nc2ccc(C(=O)N(CC)CCN(C)C)cn12,.,3,.,.,.
O=c1[nH]c2ccc(S(=O)(=O)N3CCC(Cc4ccccc4)CC3)cc2o1,29*,0,14,4,0
N#CCC(=O)Nc1sc2c(c1C(N)=O)CCCC2,0,-2,33*,-4,3
CCN(C(=O)CN1C(=O)NC(c2ccccc2)(c2ccc(C)c(C)c2)C1=O)C1CCCCC1 (stereo not given),26*,2,8,-2,6
CC(C)(C)[C@H]1COC(=O)[C@@H](Cc2ccc(F)cc2)C/C=C\C[C@@H](CC(=O)N[C@@H](CO)Cc2ccccc2)C(=O)N1,34*,2,0,0,-2
C/C=C(\C)C(=O)OC(C)(C)[C@H]1Cc2cc3ccc(=O)oc3cc2O1,3,-1,8,-1,12
CCOc1cc(/C=N/N=C2/NC(=O)C(CC(=O)O)S2)ccc1OCc1ccccc1Cl (stereo not given),6,6,26*,4,-3
SMILES,PAFAH1B2 inh,TCR-CD3 inh,pPAFAH inh,PAFAH2 FP inh,PAFAH1B3 inh
CCC(C)Nc1nc(N)c([N+](=O)[O-])c(Nc2cc(OC)ccc2OC)n1 (stereo not given),6,-10,29*,13,9
O=S(=O)(NC1CCCC1)c1ccc(S(=O)(=O)N2CCc3ccccc32)cc1,27*,3,27*,8,0
CN(c1ccccc1)c1ccc(/C=C(/CCC(=O)O)c2nc3ccccc3s2)cc1[N+](=O)[O-],94*,-10,.,41*,12
O=C1C(O)=C(O)C(=O)c2ccccc21,3,-5,10,15,30*
CC1CN(S(=O)(=O)c2cccc(C(=O)OCC(=O)Nc3ccc4c(c3)OCO4)c2)CC(C)O1 (stereo not given),0,-4,11,67*,1
COC(=O)COc1ccc(S(=O)(=O)NCc2ccccn2)cc1,-3,-1,4,-1,0
COc1ccc(-n2nc3c(c2NC(=O)CCl)CSC3)cc1,1,2,8,-3,-5
Cc1ccc(-n2nnnc2SCCNS(=O)(=O)c2ccccc2)cc1C,-3,-1,29*,6,6
CC(C)(C)c1cc(OC(=O)C2CCCC2)ccc1O,92*,-1,-3,4,13
CC(=O)N1CCN(c2ccc(Oc3ccc([N+](=O)[O-])c(C(F)(F)F)c3)cc2)CC1,7,.,25*,-7,4
Cc1ccc(N=C2NC(=O)CS2)cc1,5,3,4,9,3
COc1ccc(C)cc1N1CC(C(=O)OCc2nc(N)nc(Nc3ccccc3C)n2)CC1=O (stereo not given),0,-7,.,3,4
O=C(COC(=O)c1cccc(F)c1)Nc1cccc(S(=O)(=O)N2CCCCC2)c1,.,-1,.,.,.
Cc1nc(C/C(=N\N)c2ccc(O)cc2O)cs1,3,2,6,-2,5
COCCN(Cc1ccc(C)cc1)C(=O)[C@@H](Cc1ccccc1)NC(=O)[C@H]1O[C@@H](n2ccc(=O)[nH]c2=O)[C@H](O)[C@@H]1O,.,3,.,.,.
COc1cccc(CN2CCC2(C)C(=O)Nc2ccc(Cl)c(Cl)c2)c1F (stereo not given),.,5,.,.,.
COC(=O)c1cc2c(c3c4ccccc4n(S(=O)(=O)c4cccc(C)c4)c13)C(=O)N(C)C2,.,-5,.,.,.
O=C(COC(=O)/C=C/c1cccs1)NC(c1ccccc1)c1ccccc1,-6,8,-1,-1,4
COc1ccccc1-c1nnc2sc(COc3ccc(Cl)cc3)nn12,26*,-9,1,6,-3
N#CC1(NC(=O)COC(=O)c2ncc(Cl)c(Cl)c2Cl)CCCCC1,-5,6,16,1,6
C[C@H](CO)N1C[C@H](C)[C@@H](CN(C)C(=O)Nc2ccc(C(F)(F)F)cc2)Oc2c(NS(=O)(=O)c3cccs3)cccc2C1=O,25*,1,12,2,2
COc1ccc(N(C(=O)c2snc(C(N)=O)c2N)C(C(=O)NCC2CCCO2)c2ccc3ncccc3c2)cc1OC (stereo not given),0,0,4,-11,12
N#Cc1ccsc1NC(=O)CSc1nnc(-c2ccccc2)o1,0,0,34*,7,2
O=C(O)C(Cc1ccccc1-c1ccccc1)C(=O)O,27*,10,7,-4,-4
Nc1c(C(=O)Nc2nccs2)sc2nc(-c3cccs3)cc(C(F)(F)F)c12,-2,1,14,4,1
COc1ccc(C(=O)OCC(=O)Nc2ccc(N3CCOCC3)cc2)cc1OC,5,-6,0,23,6
Cc1ccc(NS(=O)(=O)c2ccccc2)c2c1CC(C)(C)O2,2,3,29*,1,-3
COc1ccccc1-c1ccc2c(c1)[C@@H]1C[C@H]3[C@@H](CN1CC2)[C@H](C)ON3C,.,-2,.,.,.
CC(OC(=O)c1cccc(-n2cnnn2)c1)C(=O)NC1(C#N)CCCCC1 (stereo not given),0,1,2,-4,1
